# mHTT CaM bind = disrupts binding of mutant huntingtin to calmodulin. P42858. inhibition, % at 15 µM. actives 3.6% (n = 190,000). AlphaScreen His-mHTT/GST-CaM binding, luminescence;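 note: 0% = both proteins with DMSO and 100% = one protein alone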
# Pf apPOL inh = Pf-apPOL DNA polymerase inhibition; AID 1794808; Recombinant Pf-apPOL, molecular beacon fluorescence, 1.5 h; actives 0.25% (n = 210,000); inhibition, % at 10 µM
# Starred values were filed as active, the others as inactive; nt = no result shown; + = active, no number; ! = not confirmed by another sample. Compounds with a hit are over-represented: about 3.6% of the library has one in this group of screens. Cut-off read from the data, not from the text of the source: active = inhibition above about 50%; inactive = the rest.
SMILES,mHTT CaM bind,Pf apPOL inh
CC(C)N1C(=O)S/C(=C\c2ccc3c(c2)OCCO3)C1=O,-2,6
Cc1ccc(C2CC(c3ccccc3O)=NC3(CCN(C)CC3)N2)cc1 (stereo unspecified),38,6
O=C(NCCC1CCCCN1S(=O)(=O)c1cccs1)c1ccc2nsnc2c1 (stereo unspecified),-5,-3
COc1cc(OC)cc(C(=O)N2CCN(C(=O)c3ccc(-c4ccccc4)cc3)CC2)c1,11,-4
COc1ccc(N2C(=O)C3C(c4ccccc4C)OC4(C(=O)c5ccccc5C4=O)C3C2=O)cc1 (stereo unspecified),15,0
COc1ccccc1NC(=O)CN1N=NC2C(=O)N(c3ccc(C)cc3)C(=O)C21 (stereo unspecified),4,6
Cc1ccc(C)c(-c2csc(Nc3ccc(F)cc3)n2)c1,48,1
COc1cc([N+](=O)[O-])cc2c1NC(c1ccccc1)C1CC=CC21 (stereo unspecified),46,9
COc1cc(F)c(C(=O)N2CCOC(COc3ccccc3)C2)c(F)c1 (stereo unspecified),-4,-2
Cc1cc(OC(=O)C=Cc2ccc3c(c2)OCO3)c([N+](=O)[O-])c(=O)[nH]1,77*,8
CC1(C)Oc2ccccc2C2CC(c3cccs3)=NN21 (stereo unspecified),50,-5
Cc1cc(C2CCCN2C(=O)c2ccccc2F)on1 (stereo unspecified),-7,-2
Cc1nn(CCCC(=O)Nc2cc(Oc3ccccc3)cc([N+](=O)[O-])c2)c(C)c1[N+](=O)[O-],96*,-2
CC1(C)CC(=O)C2=C(C1)Nc1nc(-c3ccccc3)nn1C2c1ccccc1 (stereo unspecified),43,-2
O=C(On1c(-c2ccccc2)nc2ccccc2c1=O)c1ccco1,100*,-10
CCCCOc1ccccc1/C=c1\sc2nc(-c3cccs3)nn2c1=O,1,8
O=C(Nc1ccccc1F)N1CCC2(CC1)Nc1cc(F)ccc1-n1cccc12,33,5
COc1ccc(CN2CCc3nc(N4CCN(c5ccc(F)cc5)CC4)ncc3C2)cc1,0,-3
Cc1noc(C)c1C(=O)Nc1ccccc1,nt,-5
CC(=O)N1CCN(CC(=O)N2N=C(c3ccccc3)CC2c2ccc(F)cc2)CC1 (stereo unspecified),30,-2
COc1ccc(C2CC(O)(c3ccccc3)Oc3cc(OC)c(OC)c(OC)c32)cc1 (stereo unspecified),86*,-2
O=C(CC(c1ccccc1)c1ccccc1)N1CCN(c2cccc(Cl)c2)CC1,84*,-3
Cc1ccc(C)c(-c2coc(-c3ccc(N)cc3)n2)c1,53*,-1
N#CC1=C(O)N(CCc2ccccc2)C(=O)C([n+]2ccccc2)C1c1ccc([N+](=O)[O-])cc1 (stereo unspecified),47,-1
Cc1ccc(Cl)cc1NC(=O)CN(C)S(=O)(=O)c1ccc2[nH]c3c(c2c1)CCCC3,42,-2
SMILES,mHTT CaM bind,Pf apPOL inh
Cc1cccc(C(=O)N2CCc3c(c(C(=O)NCc4ccc(Cl)cc4)nn3C)C2)c1,91*,23
O=C(NCCN1CCCCC1)c1ccc2ncnc(N3CCCCC3)c2c1,3,-2
O=C(Cc1ccc(F)cc1)N1CCCC1c1nc(-c2cccc(Cl)c2)no1 (stereo unspecified),20,-2
CCN(CC)c1ccc(NS(=O)(=O)c2cccc3nsnc23)c(C)c1,54*,-4
Brc1cc2c(cc1[C@H]1Nc3ccccc3[C@H]3C=CC[C@H]31)OCO2,nt,6
Cc1nnc(N2C(=O)C(=O)C(=C(O)c3ccccc3)C2c2ccc(Cl)c(Cl)c2)s1 (stereo unspecified),13,1
N=c1c(C(=O)NCCc2ccccc2)cc2c(=O)n3ccccc3nc2n1Cc1ccco1,52*,-17
Fc1ccc(-c2csc(Nc3ccc(Cl)cc3)n2)cc1,97*,-1
COc1ccc(Cl)cc1C(=O)N1CCC(c2nc3ccncc3n2CC(C)C)C1 (stereo unspecified),7,-7
COc1ccccc1NC(NC(=O)c1cccc([N+](=O)[O-])c1)C(Cl)(Cl)Cl (stereo unspecified),47,1
COc1ccc(C2=NN3C(C2)c2cc(Br)ccc2OC32C(=O)Nc3ccccc32)cc1 (stereo unspecified),100*,-3
O=C(c1ccccc1)N1CCCC2(C1)Nc1ccccc1NC2=NC1CCCC1 (stereo unspecified),32,2
CSc1nc2c(c(Nc3ccc(C)cc3)n1)CCC2,11,-11
CCC1=NN(C(=O)c2ccc(Cl)cc2)C(O)(c2ccc(Br)cc2)C1 (stereo unspecified),85*,-12
CC(C)(C)n1nc2c(c1NC(=O)/C=C/c1ccccc1)CSC2,98*,3
CN(C)c1ccc(/C=C/C=N/NC2=NS(=O)(=O)c3ccccc32)cc1,+,nt
O=[N+]([O-])c1ccccc1C=Nc1ccc2nc(-c3ccccc3)[nH]c2c1,32,-10
CC[C@H]1C(c2cccc(Cl)c2)=NN(c2ccccc2)[C@@H]1CO,75*,0
O=C(CSCc1ccccc1Cl)Nc1cccc([N+](=O)[O-])c1,9,-2
O=C(Nc1cccc(F)c1)N1CCc2c(nc3cc(-c4ccccc4Cl)[nH]n3c2=O)C1,73*,0
Oc1c(Cl)cc(Cl)cc1CNc1ccc(F)c(F)c1,100*,0
Cc1ccc(C(=O)N2CCC3(CC2)NC(=O)c2cc(F)ccc2N3C)c(C)c1,56*,0
COc1cccc(CN2CCc3c(cc(C(=O)N(C)C)n3C)C2)c1,10,-3
O=C(CN1C(=O)C(c2ccccc2)=NC12CCCCCC2)Nc1ccc(F)cc1,-5,-4
Cc1cc(C)n2nc(SC(C)C(=O)NCc3ccccc3)nc2n1 (stereo unspecified),25,8
SMILES,mHTT CaM bind,Pf apPOL inh
O=C(Nc1cccc(F)c1)N1CC2CCCN2c2ccccc21 (stereo unspecified),46,-3
COCCn1c(C2CCN(C(=O)Nc3ccc(OC)cc3)C2)nc2cccnc21 (stereo unspecified),-3,-6
CC1(C)CC(=O)C2=C(C1)Nc1ccccc1NC2c1cccc([N+](=O)[O-])c1 (stereo unspecified),0,-2
N#CCc1ccc(NC(=O)Nc2ccccc2F)cc1,nt,0
O=C(c1cc2ccccc2o1)N1CCN(c2ccc(C(F)(F)F)cc2[N+](=O)[O-])CC1,47,17
CCN1CCc2c(sc(NC(=O)c3ccnn3C)c2C(N)=O)C1,-7,0
O=[N+]([O-])c1cccc(NC2OCC(O)C(O)C2O)c1 (stereo unspecified),7,1
O=C(NCCCn1ccnc1)C(=O)NCc1ccc(F)cc1,70*,-6
Cc1nc(C)c2c(n1)N(CC1CCCO1)C(=O)CC2 (stereo unspecified),-2,2
O=[N+]([O-])c1ccccc1OCC(O)CN1CCN(c2cccc(Cl)c2)CC1 (stereo unspecified),23,-13
Fc1ccc(-c2nc3ccccc3[nH]2)cc1,-16,-4
CCNC(=O)c1coc(CN2CCN(c3ccc(C)c(C)c3)CC2)n1,6,0
O=c1c2ccc(F)cc2ncn1C1CCN(S(=O)(=O)c2ccccc2)CC1,-6,1
O=S(=O)(NCc1ccsc1)c1cccnc1,-9,2
Cc1cccc(C2=NN(C(=O)CN3CCOCC3)C(c3ccccc3F)C2)c1 (stereo unspecified),36,4
COc1ccc2c(c1)=CC(=Cc1[nH]c(SC(C)=O)nc1O)C(=O)N=2,100*,-4
CCc1nnc(NC(=O)c2cc(OC)c(OC)c(OC)c2Br)s1,6,80*
Oc1ccc(C2CC3CCC2C3)cc1O (stereo unspecified),54*,-2
C=CCC(NCc1ccccc1)c1ccncc1 (stereo unspecified),-3,-5

# High-throughput results (PubChem BioAssay)
